A selection: hits, their analogues and other compounds. The true share with any hit is near 9.2%.
NPC1 promoter act: activators of NPC1 promoter. Potency, µM (series often up to 9.22 µM), usual class: activators. 320,000 tested, 2.4% active. Huh7 NPC1 promoter luciferase reporter, 24 h; note: nearly all actives have a fitted effect of over 60% in size
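Luciferase expression driven by the NPC1 promoter was measured in stably transfected Huh7 cells after a 24 h compound incubation, using a luciferase reagent and a luminescence read.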
FLuc modulator: counter-screen for miR-21 project: firefly luciferase inhibitors or activators | purified FLuc, Km substrates, luminescence inhibition | Potency, µM (doses to about 57.5 µM), actives largely listed as inhibitors | P08659 | 360,000 tested, 6.9% active; note: nearly all actives have a fitted effect of over 55% in size
Target sequence (P08659 whole entry, looked up): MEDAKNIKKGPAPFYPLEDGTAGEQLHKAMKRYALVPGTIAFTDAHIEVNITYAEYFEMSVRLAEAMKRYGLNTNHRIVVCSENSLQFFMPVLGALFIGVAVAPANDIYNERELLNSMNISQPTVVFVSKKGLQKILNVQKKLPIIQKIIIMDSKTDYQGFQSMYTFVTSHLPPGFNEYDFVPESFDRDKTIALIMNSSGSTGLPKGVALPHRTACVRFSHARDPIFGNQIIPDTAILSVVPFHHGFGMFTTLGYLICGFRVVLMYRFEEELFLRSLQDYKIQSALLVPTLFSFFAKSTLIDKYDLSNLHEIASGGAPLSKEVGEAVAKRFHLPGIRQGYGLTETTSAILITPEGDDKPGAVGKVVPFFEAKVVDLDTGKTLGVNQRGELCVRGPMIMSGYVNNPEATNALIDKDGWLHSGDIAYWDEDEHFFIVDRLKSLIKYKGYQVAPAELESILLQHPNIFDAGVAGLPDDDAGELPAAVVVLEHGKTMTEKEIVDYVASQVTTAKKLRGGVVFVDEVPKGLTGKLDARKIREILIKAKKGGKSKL
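Purified P. pyralis luciferase (10nM final) with 10uM D-luciferin and 10uM ATP (Km levels) in 50mM Tris acetate pH 7.5, 10mM Mg acetate, 0.01% Tween-20, 0.05% BSA; qHTS 6-point titration, ~60 µM downward; luminescence read.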
SMN2 splice up: increases expression of the SMN2 splice variant; Potency, µM (doses to about 46.1 µM), hits mostly activators; 210,000 tested, 2.8% active; AID 1458; HEK293 SMN2-luciferase splicing reporter, luminescence, 30-36 h; note: nearly all actives have a fitted effect of over 55% in size
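HEK293 cells carry an SMN2 minigene-luciferase reporter in which exon 7 inclusion puts luciferase in frame. Cells were seeded at 2000 cells/well, attached for 10-12 hours, then exposed to compounds for 30-36 hours at 37C before ONE-Glo luminescence.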
Rab9 promoter act: activators of Rab9 promoter. Potency, µM (titrated, usually from 9.22 µM), hits mostly activators. AID 485297. Huh7 Rab9 promoter-luciferase reporter, luminescence, 24 h. 320,000 tested, 2.8% active; note: nearly all actives have a fitted effect of over 60% in size
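Luminescence from Amplite-detected luciferase (10 minutes, ambient) reports Rab9 promoter activation. Before that, stable Rab9-luciferase Huh7 cells (1500/well, reduced-serum OP-MEM I plus 10% FBS) were exposed to compound for 24 hours at 37C.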
ELG1 genotox: genotoxicity induction in ELG1-luciferase HEK293T cells. HEK293T ELG1-luciferase reporter, luminescence, 16 h. Potency, µM (series often up to 46 µM), actives largely listed as activators. 330,000 tested, 1.3% active; note: nearly all actives have a fitted effect of over 60% in size
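Luminescence read-out: rising ELG1-luciferase signal, reflecting elevated ELG1 protein under genetic stress, flags genotoxic compounds. Cells were treated for 16 hr at 37 °C before ONE-Glo detection.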
ELG1 DNA repair: blocks ELG1-dependent DNA repair in HEK293T cells; 330,000 tested, 2.3% active; AID 504467; Potency, µM (highest dose often 46.1 µM), most hits filed as inhibitors; HEK293T ELG1-luciferase reporter, luminescence, 16 h; DNA damage induced by 5-fluorouridine; note: nearly all actives have a fitted effect of over 55% in size
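5-Fluorouridine DNA damage + compound/DMSO, 2,000 cells/well, 16 h, 37 °C/5% CO2. ONE-Glo, 30 min RT, luminescence. Readout = decrease in reporter signal.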
Numbers stand for hits; [ ] = dose if it differs, or a comment. Calls come from the whole dose curve; as a rule, active = well fitted curve in the direction sought with a large enough effect; inconclusive = small, poorly fitted or top-dose-only effect, or another doubt; inactive = no such curve, though single readings can be large; an effect the other way counts as inactive or inconclusive.

Cc1ccc(N2CCN(C(=O)c3ccc(Nc4nc5ccccc5n5nnnc45)cc3)CC2)c(C)c1 was read as FLuc modulator inactive and SMN2 splice up inactive.
For O=C(NCc1ccc2c(c1)OCO2)c1nn2cccnc2c1Cl the results were FLuc modulator inactive and SMN2 splice up inactive.
For COC(=O)C1(NC(=O)NC2CCCCC2)CCCCC1 the results were NPC1 promoter act inactive, FLuc modulator inactive, Rab9 promoter act inactive, ELG1 genotox inactive and ELG1 DNA repair inactive.
CC(=O)Nc1sc(N/N=C\c2ccccc2Cl)nc1-c1cccs1 was read as NPC1 promoter act inactive, FLuc modulator inactive, SMN2 splice up inactive, Rab9 promoter act inactive, ELG1 genotox inconclusive and ELG1 DNA repair inconclusive.
For Clc1ccc(-c2csc(-c3cccnc3)n2)s1 the results were NPC1 promoter act inactive, FLuc modulator 13µM, Rab9 promoter act inactive, ELG1 genotox inactive and ELG1 DNA repair inconclusive.
`Cc1cnc(CNc2ccnc(-c3ccc(C(=O)N(C)C)cc3)n2)cn1` gave SMN2 splice up inactive.
Screening CC(=O)NC(=S)Nc1ccc2oc(=O)ccc2c1 returned NPC1 promoter act inactive, FLuc modulator inactive, Rab9 promoter act inactive, ELG1 genotox inactive and ELG1 DNA repair inconclusive.
`CCn1c(SCC(=O)c2ccc(O)c(O)c2)nnc1-c1ccccc1` gave NPC1 promoter act inactive, FLuc modulator inconclusive, SMN2 splice up inconclusive, Rab9 promoter act inactive, ELG1 genotox 20.6µM and ELG1 DNA repair inconclusive.
Screening Cc1ccc(C2/C(=C(\O)c3cnn(-c4ccccc4)c3C)C(=O)C(=O)N2CCN(C)C)o1 (stereo not given) returned NPC1 promoter act inconclusive, FLuc modulator inactive, SMN2 splice up inactive, Rab9 promoter act inconclusive, ELG1 genotox inactive and ELG1 DNA repair inactive.
Screening Cc1ccnc(Nc2nc(-c3ccc(F)cc3)cs2)c1 returned NPC1 promoter act 1.8µM, FLuc modulator 0.85µM, Rab9 promoter act 2.5µM, ELG1 genotox inconclusive and ELG1 DNA repair inconclusive.
CCCc1nn(C)c(C(=O)Nc2ccc(C(C)(C)C)cc2)c1Cl was read as NPC1 promoter act inactive, FLuc modulator inconclusive, SMN2 splice up inactive, Rab9 promoter act inactive, ELG1 genotox inactive and ELG1 DNA repair inactive.
Screening CN(C(=O)CCc1nnc(-c2ccc(-c3ccccc3)cc2)o1)C1CCOCC1 returned NPC1 promoter act inactive, FLuc modulator 16.9µM, Rab9 promoter act inactive, ELG1 genotox inactive and ELG1 DNA repair inconclusive.
For O=C(CNc1ccccc1Cl)Nc1cc(S(=O)(=O)N2CCOCC2)ccc1Cl the results were NPC1 promoter act inactive, FLuc modulator inactive, Rab9 promoter act inactive, ELG1 genotox inactive and ELG1 DNA repair inconclusive.
CCCCc1ccc(Nc2ncccc2C#N)cc1 was read as NPC1 promoter act inconclusive, FLuc modulator 9.5µM, SMN2 splice up inconclusive, Rab9 promoter act 2.8µM, ELG1 genotox inconclusive and ELG1 DNA repair inconclusive.
O=C(OCC(=O)c1c[nH]c2ccccc12)c1cccc([N+](=O)[O-])c1 was read as NPC1 promoter act inactive, FLuc modulator 17µM, Rab9 promoter act inactive, ELG1 genotox inactive and ELG1 DNA repair inconclusive.
For COc1cccc(C(=O)O/N=C(\N)c2ccc([N+](=O)[O-])cc2)c1 the results were NPC1 promoter act inactive, FLuc modulator 2.4µM, SMN2 splice up inactive, Rab9 promoter act inactive, ELG1 genotox inactive and ELG1 DNA repair inconclusive.
Screening O=C(O)c1ccc(/C=C/C(=O)c2ccc3c(c2)OCCCO3)cc1 returned NPC1 promoter act inconclusive, FLuc modulator 0.076µM, Rab9 promoter act inconclusive, ELG1 genotox inconclusive and ELG1 DNA repair inconclusive.
`O=C(NC(=S)NC1CCCCC1)c1ccccc1` gave NPC1 promoter act inconclusive, FLuc modulator 15.1µM, Rab9 promoter act inconclusive, ELG1 genotox inconclusive and ELG1 DNA repair inconclusive.
Screening COc1ccccc1NC(=O)C1CCN(c2ncnc3c2nc2n3CCCCC2)CC1 returned NPC1 promoter act inactive, FLuc modulator inactive, Rab9 promoter act inactive, ELG1 genotox inactive[9.26 µM] and ELG1 DNA repair 9.2µM.
O=C(NCCN1C(=O)S/C(=C\c2ccc(Cl)c(Cl)c2)C1=O)C1COc2ccccc2O1 (stereo not given) was read as NPC1 promoter act inactive, FLuc modulator inactive, SMN2 splice up inactive, Rab9 promoter act inactive, ELG1 genotox inactive and ELG1 DNA repair inactive.
Screening CCOC(=O)c1sc(=NC(=O)c2ccc(F)cc2)n(C)c1C returned NPC1 promoter act inactive, FLuc modulator 0.675µM, Rab9 promoter act inactive, ELG1 genotox inconclusive and ELG1 DNA repair inconclusive.
For CCc1nn(CC(=O)NCCCc2ccccc2)c(=O)c2cc3ccccc3n12 the results were FLuc modulator inactive and SMN2 splice up inactive.
`CCOc1ccc(NC(=O)C2CCCN(S(=O)(=O)c3cccc4nsnc34)C2)cc1` (stereo not given) gave NPC1 promoter act inactive, FLuc modulator inactive, SMN2 splice up inactive, Rab9 promoter act inactive, ELG1 genotox inactive and ELG1 DNA repair 23µM.
COc1ccccc1C(=O)N/N=C/c1ccc(Cl)s1 was read as NPC1 promoter act inactive, FLuc modulator 19µM, SMN2 splice up inconclusive, Rab9 promoter act inactive, ELG1 genotox inactive and ELG1 DNA repair inconclusive.
Screening CC1=NN(c2ccccc2)C(=O)/C1=C/c1c(O)n(-c2ccc(F)c(Cl)c2)[nH]c1=O returned NPC1 promoter act inactive, FLuc modulator 2.69µM, SMN2 splice up inactive[1.84 µM], Rab9 promoter act inconclusive, ELG1 genotox inactive and ELG1 DNA repair inconclusive.
Screening N[C@@H](Cc1c[nH]c2ccc([N+](=O)[O-])cc12)C(=O)O returned SMN2 splice up inactive[9.22 µM].
Screening CCCC(=O)N1c2ccccc2[C@@H](N(C(C)=O)c2ccccc2)C[C@H]1C returned NPC1 promoter act inactive, FLuc modulator inactive, SMN2 splice up inactive, Rab9 promoter act inactive, ELG1 genotox inactive and ELG1 DNA repair inactive.
`O=C1CCCC(=O)N1c1ccc(N2CCOCC2)c([N+](=O)[O-])c1` gave NPC1 promoter act inactive, FLuc modulator inactive, SMN2 splice up inactive, Rab9 promoter act inactive, ELG1 genotox inactive and ELG1 DNA repair inactive.
Screening CCC(C)(C)C1CCC2(CC1)NC(=O)N(CC(=O)N(C)Cc1ccc(OC(F)F)cc1)C2=O (stereo not given) returned NPC1 promoter act inactive, FLuc modulator inactive, Rab9 promoter act inactive, ELG1 genotox inactive and ELG1 DNA repair inactive.
CCCN=Cc1sc2ccc(OCC)cc2c1O was read as NPC1 promoter act inconclusive, FLuc modulator 12µM, SMN2 splice up inactive, Rab9 promoter act 3.16µM, ELG1 genotox 23.1µM and ELG1 DNA repair inconclusive.
CCOc1ccc(NC(=O)NCc2ccc3c(c2)OCO3)cc1 was read as NPC1 promoter act inactive, FLuc modulator inactive, Rab9 promoter act inactive, ELG1 genotox inactive and ELG1 DNA repair inactive.
